The list is not random: actives were taken first. Their share in the collection is about 1%.
FBPA coupling cs: coupling enzyme interference in Giardia aldolase counter-screen. coupling enzyme system counterscreen, AmpLite Red fluorescence. activity change, negative = inhibition, % at 58.2 µM, hits read low. 290,000 tested, 0.67% active. AID 2472; in the data active means activity change below about -30%; further: on the % scale 0 is the no-effect control and ±100 the full control effect
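Compounds tested against the coupling enzymes alone at 57.5 uM final; readout was AmpLite Red fluorescence (525/598 nm) after 20 min at RT.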
NPSR antagonist: blocks cAMP signaling of the human neuropeptide S receptor. AID 1461. 220,000 tested, 1% active. CHO-NPSR cells, cAMP TR-FRET, antagonist mode. Q6W5P4. Potency, µM (doses to about 38.3 µM), inactives show at the highest dose activity change, negative = inhibition, most hits filed as inhibitors; further: potency means the concentration at half of the fitted maximal effect; on the % scale 0 is the no-effect control and ±100 the full control effect; nearly all actives have a fitted effect of over 50% in size
TRb SRC2 PPI: TRbeta-SRC2 interaction inhibition | P10828 | TRbeta-SRC2 peptide binding, fluorescence polarization; receptor liganded with 1 µM T3 | Potency, µM (doses to about 106 µM), for inactives: top-dose activity change, negative = inhibition, actives largely listed as inhibitors | 280,000 tested, 0.065% active | AID 1469;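 further: potency means the concentration at half of the fitted maximal effect; plate controls were bound peptide for no effect and peptide without receptor for full effect; nearly all actives have a fitted effect of over 50% in size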
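Binding of a 20-amino-acid Texas Red SRC2 peptide (20 nM) to TRb ligand-binding domain (0.6 uM) with agonist T3 at 1 uM was followed by fluorescence polarization after a 5 hr room-temperature incubation.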
TR SRC2 fluor cs: Texas Red fluorescence interference in TRb-SRC2 counter-screen; TRb/SRC2 Texas Red total fluorescence interference; AID 1479; Potency, µM (series often up to 106 µM), for inactives: top-dose fluorescence change, negative = quenching; 280,000 tested, 0.29% active; active means well fitted curve in either direction with a large enough effect; inconclusive means small, poorly fitted or top-dose-only effect; further: potency means the concentration at half of the fitted maximal effect; on the % scale 0 is the no-effect control and ±100 the full control effect
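Flags fluorescent or light-absorbing compounds by total fluorescence, S + 2P, at 555 nm excitation and 632 nm emission. Mixture: 20 nM Texas Red SRC2 peptide, 0.6 uM human TRb LBD, 1 uM T3, 5% DMSO; compound exposure 5 h at ambient temperature.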
TCR act: activators of T cell receptors. 330,000 tested, under 10 active. Potency, µM (doses to about 9.22 µM), for inactives: at the top dose activation of IL-2 secretion, actives largely listed as activators. AID 504894. primary human leukocytes, anti-CD3, IL-2 HTRF, 48 h; further: % of control where 0% means no effect
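IL-2 release read by HTRF sandwich (Eu cryptate donor, d2 acceptor, 665 nm emission) after 48 hr exposure of primary human leukocytes to compound together with anti-CD3 beads in the absence of co-stimulatory signals.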
TSHR antag: human thyrotropin receptor antagonism | P16473 | activity change, negative = inhibition, % at 11.5 µM | 330,000 tested, 0.2% active | TSHR-expressing cells, TSH-stimulated cAMP HTRF, 2 h; active compounds read low;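 active means activity change below a set negative limit, meaning inhibition stronger than a set level, cut at about -70% in these data; inconclusive means activity change between two set negative limits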; further: on the % scale 0 is the no-effect control and ±100 the full control effect
Target sequence (P16473 whole entry, looked up): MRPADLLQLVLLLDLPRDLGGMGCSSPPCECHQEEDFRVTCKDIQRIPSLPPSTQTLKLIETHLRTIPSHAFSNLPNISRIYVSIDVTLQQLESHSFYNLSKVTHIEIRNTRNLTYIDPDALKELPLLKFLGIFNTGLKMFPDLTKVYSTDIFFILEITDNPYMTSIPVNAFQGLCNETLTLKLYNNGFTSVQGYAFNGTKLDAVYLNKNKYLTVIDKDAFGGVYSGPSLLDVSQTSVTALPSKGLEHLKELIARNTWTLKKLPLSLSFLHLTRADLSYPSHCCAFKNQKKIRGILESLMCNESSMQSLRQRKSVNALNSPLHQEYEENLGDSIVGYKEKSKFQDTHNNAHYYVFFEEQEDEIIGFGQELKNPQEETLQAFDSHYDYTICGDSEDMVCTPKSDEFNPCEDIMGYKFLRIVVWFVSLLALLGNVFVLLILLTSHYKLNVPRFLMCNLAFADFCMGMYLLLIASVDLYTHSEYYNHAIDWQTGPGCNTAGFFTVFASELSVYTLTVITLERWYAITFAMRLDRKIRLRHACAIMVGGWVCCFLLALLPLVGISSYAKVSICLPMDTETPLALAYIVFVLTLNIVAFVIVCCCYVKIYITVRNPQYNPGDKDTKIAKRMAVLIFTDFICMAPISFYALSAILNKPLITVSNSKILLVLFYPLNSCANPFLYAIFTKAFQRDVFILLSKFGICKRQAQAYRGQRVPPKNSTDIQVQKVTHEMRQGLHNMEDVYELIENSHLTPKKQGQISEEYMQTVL
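Read-out is FRET at 665 nm (cryptate excitation 337 nm) from a cryptate-tagged anti-cAMP antibody, competed by cell cAMP against cAMP-d2. Compounds are tested on freshly harvested TSHR cells challenged with 4nM TSH (EC80) for 2 hours at 37 deg C.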
Numbers without * were called inactive; u = inconclusive; x = no result shown; ! = a repeat was not active; [ ] = another dose, or the depositor's remark. Unless noted, the call rests on the fitted dose curve; in most records, active means well fitted curve in the direction sought with a large enough effect; inconclusive means small, poorly fitted or top-dose-only effect, or another doubt; inactive means no such curve, though single readings can be large; an effect the other way counts as inactive or inconclusive.

SMILES	FBPA coupling cs	NPSR antagonist	TRb SRC2 PPI	TR SRC2 fluor cs	TCR act	TSHR antag
CC(=O)OCC(=O)[C@@]12OC(C)(C)OC1CC1C3CC(F)C4=CC(=O)C=C[C@@]4(C)[C@@]3(F)C(O)C[C@]12C (some centres not stated)	4	x	5%	0%	x	x
CCCCCCCCCCCCN	x	x	0%[201 µM]	-3%[201 µM]	x	x
COC(OC)(C(=O)c1ccccc1)c1ccccc1	x	x	-3%[201 µM]	-3%[201 µM]	x	x
COc1cccc(OC)c1C(=O)Nc1sc2c(c1C#N)CCC2	1	x	x	x	x	-118*
C=CCn1c(SCC(=O)NCc2ccco2)nc2sc3c(c2c1=O)CCCC3	2	-3%[46.1 µM]	5%	-4%	3%	11
CSc1nc(-c2ccco2)nn1S(=O)(=O)c1ccc(C)cc1	-34*	-1%	-1%	1%	-1%[46.1 µM]	12
N#C/C(=C/c1ccc(N2CCOCC2)o1)c1ccc(Br)cc1	x	-29%[46.1 µM]	4%	8%	-1%	7
CCCCCCCC(=O)Oc1c(Br)cc(C#N)cc1Br	x	x	4%[201 µM]	2%[201 µM]	x	x
CCCCOCC(C)O (configuration not stated)	x	x	4%[201 µM]	-1%[201 µM]	x	x
Cc1ccccc1N1CCN(C2CCCN(C(=O)c3cnsn3)C2)CC1 (configuration not stated)	-2	x	x	x	9%	-105*
CCCCNc1c(-c2ccc(SC(C)CC)c(OC)c2)nc2ccc(Cl)cn12 (configuration not stated)	x	x	x	x	-12%	-15
CCN(CC)c1cccc(OC2=NS(=O)(=O)c3ccccc32)c1	5	-16%[46.1 µM]	40µM*	45µM*[fluorescent]	11%	-5
Cc1ccc(N(C)C(=O)CC(C)S(=O)(=O)c2ccc3c(c2)NC(=O)CO3)cc1 (configuration not stated)	x	x	-10%	13µM*[quencher]	-1%	11
COC(=O)CCC(=O)OC1(C)C(=O)C2=CN(CCN3CCOCC3)C(c3ccc(OC)cc3)=CC2=C(Br)C1=O (configuration not stated)	-37*!	-14%	3%[11.2 µM]	-5%[11.2 µM]	x	-11
O=S(=O)(Nc1cccc2cccnc12)c1ccccc1O	-37*	x	-9%	0%	x	x
CCS(=O)(=O)n1nc(-c2ccco2)nc1SC	-76*	-11%[46.1 µM]	-15%	1%	x	x
CSc1ccc(Cl)cc1	x	x	9%[201 µM]	-6%[201 µM]	x	x
Cc1ccc(S(=O)(=O)N2CCN=C2SCc2ccccc2)cc1	-35*	-16%	4%	6%	-1%	-4
COc1cc(C2C=C(C34CC5CC(CC(C5)C3)C4)NC(=S)N2)cc(OC)c1OC (configuration not stated)	1	10µM*	-5%	-1%	-7%	-14
COc1ccc2c(c1)CCc1cnc(N)nc1-2	-13	9%	5%	1%	2%	3
CC(C)c1ccc(-n2c(-c3ccccc3)c[n+]3c2CCc2ccccc2-3)cc1	1	10µM*	2%	1%	-1%	-36
CCCCCCSc1ccc(-c2nc3ccc(Cl)cn3c2NCCCC)cc1OC	x	x	x	x	0%	-83*
CC(C)[C@H]1c2ccc(F)cc2CC[C@@]1(CCN(C)CCCc1nc2ccccc2[nH]1)OC(=O)C1CC1	-9	x	2%	-19%	x	x
CC1CCN(c2ncnc3c2cnn3-c2ccc(F)cc2)CC1	x	x	1%	-2%	x	x
Cc1[nH]c2ccc(F)cc2c1CCN(Cc1cccnc1)C(=S)Nc1cccc(F)c1	-5	10µM*	-8%	-2%	x	-4
SMILES	FBPA coupling cs	NPSR antagonist	TRb SRC2 PPI	TR SRC2 fluor cs	TCR act	TSHR antag
CCCN1CCN(CCCNC(=O)c2cc3c(s2)-c2c(C)cccc2OC3)CC1	0	x	-28%[53 µM]	-79%[53 µM]	-7%	3
CC(C)S(=O)(=O)N1CCN(c2ccnc3cc(Cl)ccc23)CC1	-1	36%	-1%	-2%	-8%	-8
Brc1ccc(Br)c(Br)c1	x	x	4%[201 µM]	-4%[201 µM]	x	x
COC(=O)CCCC1=CC2=C(c3ccccc3)C(=O)C(C)(OC(=O)C3CCCC3)C(=O)C2=CN1C1CCCCC1 (configuration not stated)	-31*!	-23%	3%[11.2 µM]	-1%[11.2 µM]	-4%	-33
Cc1cccc(N2CCN(S(=O)(=O)c3ccc4c(c3)CC(=O)N4C)CC2)c1C	-2	x	-7%	22µM*[quencher]	-4%	-9
CCc1ccc(NC(=O)C(C)OC(=O)c2cccc(S(=O)(=O)N3CCc4ccccc4C3)c2)cc1 (configuration not stated)	-45*	-18%[46.1 µM]	-2%	-9%	2%[46.1 µM]	33
CC(C)c1ccc(NC(=O)CCS(=O)(=O)c2ccc(Br)s2)cc1	x	x	u	28µM*[quencher]	x	x
CCc1cccc2c(-c3ccc(F)cc3)nc(SCC(=O)Nc3ccccc3)nc12	x	x	1%	-1%	x	x
CCOc1cccc(CNCCCSc2nnnn2C)c1	x	x	-3%	u	x	x
CCCCn1c(/C=N/Nc2nc3ccccc3[nH]2)nc2ccccc21	1	13µM*	-2%	-4%	-6%[46.1 µM]	-11
COc1cccc(CNC(=O)CCCSc2ccccc2)c1	0	x	x	x	-4%	6
CCc1nnc(NC(=S)Nc2ccccc2)s1	1	-31%	-10%	-1%	10%	-3
O=C1Cc2ccccc2Sc2cc(OCCCN3CCCCC3)ccc21	-16	-33%	-2%	2%	12%[46.1 µM]	-1
O=C(CSc1nc2c([nH]c3ccccc32)c(=O)n1-c1cccc(Cl)c1)c1ccccc1	x	x	8%	6%	x	x
COc1ccc(/C=C2\CCCc3c2nc2ccccc2c3C(=O)O)cc1OC	-33*	17%	-4%	4%	x	2
COc1cccc(NC(=S)N(CCc2c(C)[nH]c3ccc(C)cc23)Cc2cccs2)c1	3	-17%	-3%	-1%	1%	58
COc1cc2c(C(=O)c3ccccc3)c3c4c(cc(OC)c(OC)c4c2cc1OC)CCN3C	-14	x	-6%	0%	x	x
CCc1ccc(S(=O)(=O)/N=C2\C=CC(=O)c3ccccc32)cc1	-50*	-14%	-19%	-3%	x	20
CCOC(=O)C1=C(C)NC(=O)CC1c1cc2c(cc1[N+](=O)[O-])OCO2 (configuration not stated)	-53*	-13%	u	u	2%	0
CCOc1ccccc1NC(=O)C(NCCc1ccc(OC)cc1)c1ccccc1 (configuration not stated)	x	x	x	x	3%	-73*
CCSC(=O)N(CC(C)C)CC(C)C	x	x	3%[201 µM]	-5%[201 µM]	x	x
CCOc1ccc(N(CC(=O)Nc2cc(C)cc(C)c2)S(C)(=O)=O)cc1	-2	x	x	x	2%	-73*
CCOC(=O)c1c(-c2ccccc2)csc1NC(=O)c1nc(S(=O)(=O)CC)ncc1Cl	x	x	-7%	12%	x	x

Screening results from PubChem BioAssay.
